The campaign covered roughly 39,000 compounds. About 1,500 (3.8%) were called active. This is one part of a sample in which actives are shown more often than they occur.

This test deals with HSkMC (human skeletal muscle cells). Description: cytotoxicity call (relative viability < 0.9). As to conditions: 10 µM.
On to `Cc1noc(C)c1NC(=O)Nc1cccc2c1O[C@@H](CN(C)C(=O)Nc1cccc3ccccc13)[C@@H](C)CN([C@H](C)CO)C2=O`, for which the cytotoxicity call was “inactive”.

Turning to `C[C@@H]1CCCCO[C@@H](CN(C)Cc2ccc(C(F)(F)F)cc2)[C@@H](C)CN([C@@H](C)CO)C(=O)c2cc(NS(=O)(=O)c3ccccc3)ccc2O1`, the cytotoxicity call is “inactive”.

With `COc1cccc(C#Cc2ccc([C@@H]3[C@H]4CN(S(=O)(=O)c5ccccc5C)CC(=O)N4[C@H]3CO)cc2)c1`, the cytotoxicity call is “inactive”.

Take `COc1cccc(CN2C[C@@H](C)[C@H](OC)CN(C)C(=O)c3cc(NS(=O)(=O)c4cn(C)cn4)ccc3OC[C@H]2C)c1`: the cytotoxicity call is “inactive”.

As for `Cc1ccc(S(=O)(=O)N(C)C[C@H]2OCCCC[C@@H](C)Oc3ccc(NC(=O)Nc4ccc(F)cc4)cc3C(=O)N([C@@H](C)CO)C[C@@H]2C)cc1`, the cytotoxicity call is “active”.

Consider `Cc1ccc(S(=O)(=O)Nc2ccc3c(c2)C(=O)N([C@H](C)CO)C[C@H](C)[C@@H](CN(C)S(C)(=O)=O)O3)cc1`, for which the cytotoxicity call is “inactive”.

Take `Cc1ccc(S(=O)(=O)N(C)C[C@H]2Oc3ccc(NS(C)(=O)=O)cc3CC(=O)N([C@@H](C)CO)C[C@@H]2C)cc1`: the cytotoxicity call is “inactive”.

As for `O=C(CN1CCOCC1)N[C@H]1CC[C@H](CCNC(=O)C2CCCCC2)O[C@@H]1CO`, the cytotoxicity call was “inactive”.

Turning to `C[C@H](CO)N1C[C@H](C)[C@@H](CN(C)Cc2ccc(C(F)(F)F)cc2)Oc2ccc(NC(=O)C3CCCCC3)cc2CC1=O`, the cytotoxicity call is “inactive”.

Take `C[C@H]1CN([C@@H](C)CO)C(=O)Cc2cc(NS(=O)(=O)c3cccs3)ccc2O[C@@H]1CN(C)Cc1ccncc1`: the cytotoxicity call was “inactive”.

Consider `C[C@@H]1CN([C@H](C)CO)C(=O)c2cc(N(C)C)ccc2O[C@@H](C)CCCCO[C@H]1CN(C)C(=O)Nc1cccc2ccccc12`, for which the cytotoxicity call was “inactive”.

On to `COc1ccc(CN(C)C[C@@H]2OCCCC[C@H](C)Oc3ccc(NC(=O)C4CCCCC4)cc3C(=O)N([C@@H](C)CO)C[C@H]2C)cc1`, for which the cytotoxicity call was “inactive”.

As for `COc1ccc(CN(C)C[C@H]2OCCCC[C@@H](C)Oc3ccc(NC(=O)Nc4ccc(C(F)(F)F)cc4)cc3C(=O)N([C@H](C)CO)C[C@@H]2C)cc1`, the cytotoxicity call was “active”.

Turning to `C[C@@H]1CCCCO[C@H](CN(C)Cc2ccc3c(c2)OCO3)[C@@H](C)CN([C@@H](C)CO)C(=O)c2cc(NC(=O)NC3CCCCC3)ccc2O1`, the cytotoxicity call was “inactive”.

In the case of `O=C(C[C@H]1C[C@H]2c3cc(NC(=O)c4ccc5c(c4)OCO5)ccc3O[C@H]2[C@@H](CO)O1)NCc1cccnc1`, the cytotoxicity call is “inactive”.

As for `COc1ccc(NC(=O)Nc2ccc3c(c2)C(=O)N([C@@H](C)CO)C[C@@H](C)[C@@H](CN(C)CC2CCCCC2)OCCCC[C@@H](C)O3)cc1`, the cytotoxicity call was “inactive”.

On to `C[C@@H]1CN([C@H](C)CO)C(=O)c2cc(NC(=O)c3ccccc3)ccc2O[C@@H](C)CCCCO[C@@H]1CN(C)Cc1ccc(Cl)c(Cl)c1`, for which the cytotoxicity call was “inactive”.

In the case of `Cc1ccc(S(=O)(=O)N(C)C[C@@H]2Oc3ncc(C#CC4(O)CCCC4)cc3C(=O)N([C@@H](C)CO)C[C@@H]2C)cc1`, the cytotoxicity call is “inactive”.

Turning to `C[C@@H]1CN([C@H](C)CO)C(=O)c2cccc(NC(=O)c3cnccn3)c2O[C@@H]1CN(C)CC1CCCCC1`, the cytotoxicity call is “inactive”.

Turning to `Cc1noc(C)c1S(=O)(=O)N(C)C[C@@H]1Oc2ccc(NC(=O)Cc3cn(C)c4ccccc34)cc2CC(=O)N([C@@H](C)CO)C[C@H]1C`, the cytotoxicity call is “inactive”.

As to `C[C@H]1CN([C@@H](C)CO)C(=O)c2cc(NC(=O)Nc3ccccc3)ccc2O[C@@H]1CN(C)Cc1ccc(Cl)c(Cl)c1`, the cytotoxicity call is “inactive”.

Regarding `C[C@@H]1CCCCO[C@H](CN(C)Cc2ccc(C(F)(F)F)cc2)[C@@H](C)CN([C@@H](C)CO)C(=O)c2cc(NC(=O)Nc3ccccc3)ccc2O1`, the cytotoxicity call was “inactive”.

In the case of `Nc1ncnc2c1ncn2[C@@H]1O[C@H](CO)[C@@H](O)[C@H]1O`, the cytotoxicity call is “inactive”.

For the compound `Cc1noc(C)c1S(=O)(=O)Nc1ccc2c(c1)C(=O)N([C@@H](C)CO)C[C@@H](C)[C@@H](CN(C)C(=O)Nc1ccc(C(F)(F)F)cc1)OCCCC[C@@H](C)O2`, the cytotoxicity call was “inactive”.

As to `C[C@@H]1CN([C@@H](C)CO)C(=O)c2cc(NC(=O)C3CC3)ccc2O[C@@H]1CN(C)C(=O)NC1CCCCC1`, the cytotoxicity call was “inactive”.

Turning to `Cc1noc(C)c1NC(=O)Nc1ccc2c(c1)C(=O)N([C@@H](C)CO)C[C@H](C)[C@H](CN(C)Cc1ccc(Cl)c(Cl)c1)OCCCC[C@@H](C)O2`, the cytotoxicity call is “inactive”.

Take `C[C@H]1CN([C@@H](C)CO)C(=O)Cc2cc(NC(=O)C3CCCCC3)ccc2O[C@H]1CN(C)Cc1ccc(Cl)c(Cl)c1`: the cytotoxicity call was “inactive”.

For the compound `C[C@H]1CN([C@@H](C)CO)C(=O)Cc2cc(NC(=O)c3ccncc3)ccc2O[C@H]1CN(C)S(=O)(=O)c1ccc(F)cc1`, the cytotoxicity call was “inactive”.

As to `C[C@H](CO)N1C[C@H](C)[C@@H](CN(C)C(=O)Nc2ccc(F)cc2)OCCCC[C@H](C)Oc2ccc(NS(=O)(=O)c3ccc(F)cc3)cc2C1=O`, the cytotoxicity call is “inactive”.

`C[C@H]1CN([C@@H](C)CO)C(=O)Cc2cc(NC(=O)Nc3ccccc3)ccc2O[C@@H]1CN(C)Cc1ccc(C(F)(F)F)cc1`: the cytotoxicity call was “active”.

Take `C=CC[C@H](CC(=O)N(CCO)Cc1ccccc1)C(=O)N[C@H](COC(=O)[C@@H](CC=C)CC(=O)OC(C)(C)C)Cc1c[nH]c2ccccc12`: the cytotoxicity call was “inactive”.

Take `C[C@@H]1CN([C@H](C)CO)C(=O)c2cc(NC(=O)Nc3ccc4c(c3)OCO4)ccc2O[C@@H](C)CCCCO[C@@H]1CN(C)Cc1ccc2c(c1)OCO2`: the cytotoxicity call is “inactive”.

With `C[C@H]1CN([C@@H](C)CO)C(=O)c2cc(NC(=O)Nc3ccc(C(F)(F)F)cc3)ccc2O[C@H]1CN(C)Cc1ccc(C(=O)Nc2ccccc2N)cc1`, the cytotoxicity call is “active”.

In the case of `C[C@@H]1CN([C@@H](C)CO)C(=O)c2cccc(NS(=O)(=O)c3cccs3)c2O[C@@H]1CN(C)C(=O)Nc1cccc2ccccc12`, the cytotoxicity call is “inactive”.

Turning to `O=C(CN1CCOCC1)NCC[C@@H]1CC[C@@H](NC(=O)c2ccccc2F)[C@H](CO)O1`, the cytotoxicity call was “inactive”.

As for `C[C@H]1CN([C@@H](C)CO)C(=O)Cc2cc(NS(=O)(=O)c3ccc(Cl)cc3)ccc2O[C@H]1CN(C)Cc1ccc(Oc2ccccc2)cc1`, the cytotoxicity call is “active”.

Take `COc1ccc(NC(=O)N(C)C[C@@H]2OCCCC[C@H](C)Oc3ccc(NC(=O)NC4CCCCC4)cc3C(=O)N([C@H](C)CO)C[C@@H]2C)cc1`: the cytotoxicity call was “inactive”.

For `C[C@@H]1CN([C@@H](C)CO)C(=O)Cc2cc(NC(=O)Nc3ccc(C(F)(F)F)cc3)ccc2O[C@@H]1CN(C)Cc1ccccc1`, the cytotoxicity call is “active”.

For `Cc1noc(C)c1NC(=O)Nc1ccc2c(c1)C(=O)N([C@@H](C)CO)C[C@H](C)[C@H](CN(C)C(=O)NC(C)C)O2`, the cytotoxicity call is “inactive”.

Regarding `COc1ccc2c3c([nH]c2c1)[C@H](CO)N(C[C@]13CN(Cc2cc(on2)-c2ccccc2)C1)C(=O)Nc1ccc(cc1)F`, the cytotoxicity call is “active”.

Turning to `CCCCNc1ccccc1`, the cytotoxicity call was “inactive”.

For `O=C(C[C@H]1C[C@@H]2c3cc(NS(=O)(=O)c4ccc(F)cc4)ccc3O[C@@H]2[C@H](CO)O1)NCc1cccnc1`, the cytotoxicity call was “inactive”.

As to `Cc1noc(C)c1S(=O)(=O)Nc1ccc2c(c1)C(=O)N([C@H](C)CO)C[C@H](C)[C@@H](CN(C)S(=O)(=O)c1ccc(F)cc1)O2`, the cytotoxicity call is “inactive”.

For the compound `CCCC#Cc1cnc2c(c1)C(=O)N([C@H](C)CO)C[C@H](C)[C@@H](CN(C)C(=O)c1ccc3c(c1)OCO3)O2`, the cytotoxicity call was “inactive”.

In the case of `C[C@@H]1CCCCO[C@H](CN(C)Cc2ccccc2)[C@H](C)CN([C@H](C)CO)C(=O)c2cc(NC(=O)Nc3ccc(C(F)(F)F)cc3)ccc2O1`, the cytotoxicity call was “active”.

In the case of `Cc1ccc(S(=O)(=O)Nc2ccc3c(c2)C(=O)N([C@@H](C)CO)C[C@@H](C)[C@@H](CN(C)Cc2ccc(C(F)(F)F)cc2)O3)cc1`, the cytotoxicity call was “inactive”.

With `C[C@@H]1CCCCO[C@H](CN(C)Cc2ccc(C(F)(F)F)cc2)[C@H](C)CN([C@@H](C)CO)C(=O)c2cc(NS(=O)(=O)c3ccc(F)cc3)ccc2O1`, the cytotoxicity call was “active”.

`CN(C)/N=N/c1nc[nH]c1C(N)=O`: the cytotoxicity call is “inactive”.

Consider `CCN(CC)C(=O)[C@@H]1C[C@@H](N)CN1S(=O)(=O)N1CCCCCC1`, for which the cytotoxicity call is “inactive”.

Take `O=C1O[C@@H](c2ccccc2)[C@@H](c2ccccc2)N2[C@@H](c3ccc(O)cc3)[C@]3(C(=O)Nc4ccccc43)[C@@H](C(=O)N3CCCCCCC3)[C@H]12`: the cytotoxicity call was “inactive”.

Turning to `COC1C(O)CC(=O)OC(C)CC=CC=CC(O)C(C)CC(CC=O)C1OC1OC(C)C(OC2CC(C)(O)C(OC(=O)CC(C)C)C(C)O2)C(N(C)C)C1O` (stereo not drawn) [KITASAMYCINS [A1 shown] ], the cytotoxicity call is “inactive”.

As to `O=c1ccoc2cc(O)c([C@H]3O[C@H](CO)[C@@H](O)[C@H](O)[C@@H]3O)c(O)c12`, the cytotoxicity call is “inactive”.

`CC(C)(N)CO.Cn1c(=O)c2[nH]c(Br)nc2n(C)c1=O`: the cytotoxicity call was “inactive”.

Take `Cc1noc(C)c1S(=O)(=O)Nc1ccc2c(c1)C(=O)N([C@@H](C)CO)C[C@H](C)[C@H](CN(C)S(=O)(=O)c1cccs1)O2`: the cytotoxicity call is “inactive”.

For the compound `COc1ccc(NC(=O)N(C)C[C@@H]2OCCCC[C@@H](C)Oc3ccc(NC(=O)Cc4ccccc4)cc3C(=O)N([C@@H](C)CO)C[C@H]2C)cc1`, the cytotoxicity call was “inactive”.

Turning to `C[C@H]1CN([C@@H](C)CO)C(=O)c2cc(NS(=O)(=O)c3ccccc3)ccc2O[C@H]1CN(C)Cc1ccc(-c2ccccc2)cc1`, the cytotoxicity call is “inactive”.

Consider `C[C@@H]1CCCCO[C@H](CN(C)Cc2ccc(C(F)(F)F)cc2)[C@@H](C)CN([C@@H](C)CO)C(=O)c2cc(NS(=O)(=O)c3ccc(F)cc3)ccc2O1`, for which the cytotoxicity call was “inactive”.

Regarding `CC(C)(Sc1cc(C(C)(C)C)c(O)c(C(C)(C)C)c1)Sc1cc(C(C)(C)C)c(OCC(=O)O)c(C(C)(C)C)c1`, the cytotoxicity call is “active”.

With `C[C@H]1CCCCO[C@H](CN(C)C(=O)Nc2ccc3c(c2)OCO3)[C@@H](C)CN([C@@H](C)CO)C(=O)c2cc(NS(=O)(=O)c3ccccc3)ccc2O1`, the cytotoxicity call is “inactive”.

In the case of `C[C@@H]1CN([C@H](C)CO)C(=O)c2cc(C#Cc3ccccn3)cnc2O[C@@H]1CN(C)C(=O)CCN1CCCCC1`, the cytotoxicity call was “inactive”.

On to `COc1ccc(NC(=O)Nc2cccc3c2O[C@H](CN(C)Cc2ccc(Oc4ccccc4)cc2)[C@@H](C)CN([C@@H](C)CO)C3=O)cc1`, for which the cytotoxicity call is “active”.

In the case of `CN1CCN(C(=O)C[C@@H]2CC[C@@H]3[C@H](COC[C@H](O)CN3C(=O)C3CCCC3)O2)CC1`, the cytotoxicity call was “inactive”.

For `C[C@@H]1CN([C@@H](C)CO)C(=O)c2cc(NC(=O)Nc3cccc4ccccc34)ccc2O[C@H]1CN(C)Cc1ccc(C(F)(F)F)cc1`, the cytotoxicity call is “inactive”.

Take `CO[C@H]1O[C@H](CO)[C@@H](OC(=O)Nc2ccc(Oc3ccccc3)cc2)[C@H](OC(=O)Nc2ccccc2)[C@H]1OC(=O)Nc1ccccc1`: the cytotoxicity call was “inactive”.

Take `C[C@H]1CN([C@@H](C)CO)C(=O)c2cccc(NC(=O)Nc3ccc(C(F)(F)F)cc3)c2O[C@@H]1CN(C)C(=O)Nc1cccc2ccccc12`: the cytotoxicity call is “active”.

For the compound `C[C@@H]1CN([C@H](C)CO)C(=O)c2cc(NC(=O)Nc3ccc4c(c3)OCO4)ccc2O[C@@H]1CN(C)Cc1ccc(C(F)(F)F)cc1`, the cytotoxicity call was “active”.

Take `C[C@@H]1CN([C@H](C)CO)C(=O)Cc2cc(NC(=O)Nc3ccc(C(F)(F)F)cc3)ccc2O[C@@H]1CN(C)C(=O)Nc1ccc(F)cc1`: the cytotoxicity call was “inactive”.

With `COc1cccc(NC(=O)N(C)C[C@@H]2OCc3ccccc3-c3c(n(C)c4ccccc34)C(=O)N([C@@H](C)CO)C[C@H]2C)c1`, the cytotoxicity call was “inactive”.

`C[C@@H]1CCCCO[C@@H](CN(C)C(=O)c2ccccc2)[C@@H](C)CN([C@H](C)CO)C(=O)c2cc(NC(=O)Nc3ccc(C(F)(F)F)cc3)ccc2O1`: the cytotoxicity call was “inactive”.

As for `CC(C)(C)[S@](=O)N1Cc2cc(C(=O)NCc3ccncc3)nc(-c3cccc(-c4cccc(C#N)c4)c3)c2[C@@H]1CCO`, the cytotoxicity call is “inactive”.

With `Cc1ccc(S(=O)(=O)Nc2ccc3c(c2)C(=O)N([C@H](C)CO)C[C@H](C)[C@H](CN(C)Cc2ccc(C(F)(F)F)cc2)OCCCC[C@@H](C)O3)cc1`, the cytotoxicity call was “inactive”.

As to `C[C@H]1CN([C@@H](C)CO)C(=O)c2cc(NC(=O)Nc3ccc4c(c3)OCO4)ccc2O[C@@H]1CN(C)C(=O)Nc1ccc(C(F)(F)F)cc1`, the cytotoxicity call is “inactive”.
